Screening results (PubChem BioAssay)
A selection: hits, their analogues and other compounds. The true share with any hit is near 3.7%.
Rv3671c protease = inhibits the M. tuberculosis serine protease Rv3671c. inhibition, % at 5.96 µM. actives 0.048% (n = 320,000); in the data active = inhibition above about 38%;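 note: extracellular domain of Rv3671c used as enzyme; 0% = enzyme with DMSO and 100% = no enzyme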
Mtb UGM inh = inhibitors of M. tuberculosis UDP-galactopyranose mutase; purified UGM, fluorescence polarization probe displacement; AID 504406; actives 0.06% (n = 320,000); inhibition, % at 10 µM; in the data active = inhibition above about 10%, passing the limit was not always enough; inconclusive = no clear call, values can overlap the other calls
FadD28 FP inh = blocks FadD28 binding to the bisubstrate probe. actives 0.22% (n = 360,000). inhibition, % at 12.5 µM. fluorescence polarization; in the data active = inhibition above about 8.5%, passing the limit was not always enough; inconclusive = no clear call, values can overlap the other calls
GDH-TPI counter = counter-screen for M. tuberculosis FBA inhibitors: GDH-TPI coupled enzymes | inhibition, % at 4.8 µM | GDH-TPI coupled enzyme counterscreen, NADH absorbance | actives 1.2% (n = 360,000); in the data active = inhibition above about 30%;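 note: 0% = DMSO wells and 100% = wells lacking the enzyme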
Mtb FBA inh = Mtb fructose-bisphosphate aldolase inhibition. purified M. tuberculosis FBA, fluorescence read-out. inhibition, % at 1 µM. actives 2.3% (n = 360,000). AID 588726; in the data active = inhibition above about 27%;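 note: 0% = vehicle and 100% = reference inhibitor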
Target sequence (P9WQA3 whole entry, looked up): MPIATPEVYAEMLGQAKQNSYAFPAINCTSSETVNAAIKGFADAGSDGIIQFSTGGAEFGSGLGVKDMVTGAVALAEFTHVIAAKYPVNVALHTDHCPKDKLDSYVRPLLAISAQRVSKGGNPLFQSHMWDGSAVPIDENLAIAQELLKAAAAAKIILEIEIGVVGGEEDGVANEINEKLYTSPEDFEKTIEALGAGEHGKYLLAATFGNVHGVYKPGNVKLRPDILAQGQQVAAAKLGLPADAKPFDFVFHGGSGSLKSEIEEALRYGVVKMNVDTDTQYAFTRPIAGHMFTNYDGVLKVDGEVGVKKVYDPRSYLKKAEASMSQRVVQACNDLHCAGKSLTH
Mtb betalactam = beta-lactam sensitization of Mtb H37Rv; M. tuberculosis H37Rv growth with meropenem, percent inhibition; inhibition, % at 25 µM; actives 0.27% (n = 330,000); AID 434955; call rule not given here;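 note: growth measured after seven days incubation then overnight dye step; 0% = bacteria only wells and 100% = bacteria with antibiotic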
Active calls of the source: *; ? = inconclusive; . = no result given; + = active, no number.

SMILES | Rv3671c protease | Mtb UGM inh | FadD28 FP inh | GDH-TPI counter | Mtb FBA inh | Mtb betalactam
Cc1noc(C)c1NC(=O)N(C)C[C@H]1Oc2ccc(NS(=O)(=O)c3cn(C)cn3)cc2C(=O)N([C@H](C)CO)C[C@@H]1C | 0 | 1 | -3 | 0 | 0 | 5
c1ccc2nc(-c3nc4ccccc4[nH]3)ccc2c1 | -6 | 0 | 2 | 36* | 23 | 94
CCOC(=O)C1=C(C)N(CCCC(=O)O)C(=O)NC1c1ccc2ccccc2c1 (stereo not drawn) | -7 | 0 | -3 | -1 | 0 | -3
N#Cc1c(SCC(=O)Nc2nc3ccccc3s2)sc2c(O)cc(=O)[nH]c12 | -33 | 6 | 12* | 23 | 0 | -3
O=S(=O)(c1ccccc1Br)N1CCN(c2ncccn2)CC1 | 4 | -3 | -2 | -5 | 1 | -1
CC1(C)Cc2c(cnn2-c2ccc(F)cc2)C(NC(=O)CCN2CCCC2=O)C1 (stereo not drawn) | -8 | 0 | -3 | 0 | 2 | 10
O=C(Cc1ccccc1)NN1C(=O)/C(=C/c2ccc(C(=O)O)cc2)SC1=S | 1 | 4 | 0 | 13 | -2 | -10
CCOc1cc(/C=C2\NC(=O)NC2=O)ccc1OC(C)C(=O)O (stereo not drawn) | -3 | 1 | 0 | 47* | -1 | -1
OC(c1ccc(F)cc1)c1nc(-c2ccc(F)c(Cl)c2)cs1 (stereo not drawn) | . | . | -2 | 6 | -2 | .
COc1cccc(Nc2ncc(C(=O)O)c3ccccc23)c1 | -11 | 1 | -3 | 36* | -4 | 4
Nc1nnc(-c2ccccc2Cl)s1 | 1 | -2 | -1 | 2 | 13 | 28
Cc1ccc(-c2cc(C(=O)N3CCN(c4ccc(F)cc4)CC3)c3ccccc3n2)o1 | 0 | 1 | -2 | 21 | 12 | 89
c1ccc2c(c1)nc(N1CCCCCC1)c1nncn12 | . | . | -4 | 16 | -4 | .
O=C(N/N=C/c1cccs1)c1c[nH]c2ccccc12 | 3 | -4 | -3 | 38* | 1 | 2
CC(O)(c1ccc(F)c(F)c1)c1nc(-c2ccccc2)cs1 (stereo not drawn) | . | . | -1 | -4 | 2 | .
COc1ccc(/C=N/NC(=O)c2cccnc2)cc1 | -2 | 0 | 1 | 14 | -1 | 0
O=C(c1cnc2ccc(Cl)cc2c1Cl)N1CCOCC1 | . | . | -2 | -4 | -2 | .
CCOc1ccc(-c2c(C(=O)N/N=C/c3ccc(C)s3)nnn2-c2nonc2N)cc1 | -12 | 0 | -5 | 37* | -1 | -4
CC(=O)Nc1ccc(N/C=C/C(=O)C(C)(C)C)cc1 | 1 | -3 | -1 | 42* | 2 | 8
O=C(NCC1CCCO1)c1ccccc1 (stereo not drawn) | -7 | 0 | 0 | -2 | -6 | -14
CCN(CC)Cc1c(O)c(Cl)cc2c3c(c(=O)oc12)CCCC3 | -3 | 3 | 1 | 15 | + | 2
O=C(O)C(Cc1ccc(OS(=O)(=O)Cc2ccccc2)cc1)NS(=O)(=O)Cc1ccccc1 (stereo not drawn) | . | . | -3 | 6 | 1 | .
CN(Cc1ccccc1)S(=O)(=O)c1ccccc1Br | . | . | -1 | 6 | 0 | .
COc1ccc(N=Cc2c(O)n(C)c(=O)n(C)c2=O)cc1 | 1 | 3 | -2 | 26 | 1 | 84
CCS(=O)(=O)Nc1ccc(C2=NN(C(=O)c3ccco3)C(c3ccc(Cl)o3)C2)cc1 (stereo not drawn) | -10 | -1 | -1 | 50* | 5 | 3
SMILES | Rv3671c protease | Mtb UGM inh | FadD28 FP inh | GDH-TPI counter | Mtb FBA inh | Mtb betalactam
C=CCn1cc(C(=O)OC)c(=O)c2cc(S(=O)(=O)N3CCC(C)CC3)ccc21 | -1 | 1 | 0 | 32* | 2 | -1
CCn1ccc(C(=O)Nc2sc3c(c2C(=O)OC)CCC3)n1 | . | 4 | -3 | 10 | 8 | 73
O=C(COc1ccccc1Br)c1ccc2c(c1)OCO2 | 4 | 3 | -7 | 3 | -5 | -4
Cn1c(=O)c2cc(NC(=S)NC3CCCCC3)ccc2n1Cc1ccc(Cl)cc1 | . | . | 17* | 3 | 24 | .
CN(CCO)S(=O)(=O)c1ccc2c(c1)C(=NNC(N)=O)c1cc(S(=O)(=O)N(C)CCO)ccc1-2 | -9 | 0 | -2 | 56* | 3 | -5
Cc1noc(C)c1NC(=O)N(C)C[C@@H]1OCc2ccccc2-c2c(n(C)c3ccccc23)C(=O)N([C@H](C)CO)C[C@H]1C | . | . | -3 | -1 | -1 | .
O=C(O)C1CCN(C(=O)COc2ccc3c(c2)oc(=O)c2ccccc23)CC1 | 0 | -2 | -4 | 11 | 138* | -9
Cc1ccc[n+](CC(=O)Nc2cccc([N+](=O)[O-])c2)c1 | 11 | -1 | 1 | 1 | 2 | 1
O=C1CCCN1CC(O)CS(=O)(=O)Cc1ccc(Cl)cc1 (stereo not drawn) | -1 | -1 | -3 | -2 | 2 | -4
Nc1ccc(C(=O)C(=O)c2ccc(N)cc2)cc1 | -1 | 0 | 0 | 38* | 1 | -1
CNc1cnc(-c2ccc(O)c(OC)c2)cn1 | . | . | -4 | 2 | 2 | .
CC(O)(c1ccccc1)c1nc(-c2cccc(C#N)c2)cs1 (stereo not drawn) | . | . | -3 | 2 | 3 | .
O=C(Cc1cc(=O)oc2cc(O)ccc12)NN=Cc1ccc(N(CCCl)CCCl)cc1 | . | . | -2 | 56* | 182* | .
COc1cc2c(cc1OC)CN(C(=O)/C=C/c1cccc([N+](=O)[O-])c1)CC2 | -1 | 0 | -2 | -3 | 0 | 3
COc1ccccc1C=NNC(=O)C(=O)NN=Cc1ccccc1OC | . | . | -3 | 34* | 3 | .
CN(C)CCCN(Cc1ccccc1)C(=S)Nc1ccc(OC(F)F)cc1 | -2 | 2 | -1 | 7 | 142* | -9
CCCn1c(CCC(=O)O)ccc1-c1ccccc1 | -8 | 1 | -4 | -9 | 15 | -5
O=C(O)CCN1C(=O)c2ccc(NC(=O)CSCc3ccccc3)cc2C1=O | -12 | 5 | 1 | 6 | 6 | -1
O=c1[nH]c(=S)c2c(n1-c1ccccc1)CCC2 | -7 | -2 | 0 | 35* | -2 | -3
COc1ccccc1/C=C/C=N/NC(=O)c1ccco1 | 6 | -1 | -7 | 37* | 3 | -2
COc1cc(/C=N/N2C(=O)CSC2=S)ccc1O | -34 | 0 | 0 | 38* | -9 | -2
Cc1ccc([C@H]2N[C@]3(CCCN(Cc4ccco4)C3=O)[C@H]3C(=O)N(C)C(=O)[C@@H]23)cc1 | . | . | -1 | 7 | 0 | .
CCOC(=O)c1cc2c(=O)[nH]ccc2nc1C | 2 | 0 | -4 | 7 | 120* | -3
Cc1ccccc1-n1c(O)c(C=Nc2ccc3c(c2)OCO3)c(=O)[nH]c1=O | 8 | -1 | 0 | 33* | -2 | 94
COc1ccc(-c2cc(C(F)(F)F)c(C#N)c(=O)[nH]2)cc1 | 4 | 2 | -8 | 25 | + | -1
Nc1ccc(-c2ncc(-c3ccccc3)o2)cc1 | -5 | -1 | 4 | 27 | + | 11
